High-throughput results as filed in PubChem.
HttQ103 aggreg – qHTS Multiplex Assay to Identify Dual Action Probes in a Cell Model of Huntington: Aggregate Formation (GFP); AID 1688, 2009; Potency, µM (top dose mostly 46.1 µM), without a hit: at the highest dose activity change, negative = inhibition, usual class: inhibitors; 220,000 compounds, 1.1% hits; PC12 HttQ103-GFP aggregates, Acumen cytometry, 40 h; further: on the % scale 0 is the no-effect control and ±100 the full control effect; nearly all actives have a fitted effect of over 60% in size
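Compounds (qHTS titration) were added to PC12 cells expressing an ecdysone-driven HTT exon 1 Q103–GFP fusion after induction with 100 nM tebufenozide. Aggregate formation was measured as GFP objects in cell lysates.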
Tau fibril FP – qHTS for Inhibitors of Tau Fibril Formation, Fluorescence Polarization; K18 P301L tau heparin fibrillization, Alexa594 FP, 6 h; 280,000 compounds, 0.39% hits; Potency, µM (titrated, usually from 57.7 µM), without a hit: at the highest dose activity, negative = inhibition, hits mostly inhibitors; AID 1468, 2008; further: on the % scale 0 is the no-effect control and ±100 the full control effect; nearly all actives have a fitted effect of over 55% in size
Target sequence (P10636 561-689 P618L limits assumed): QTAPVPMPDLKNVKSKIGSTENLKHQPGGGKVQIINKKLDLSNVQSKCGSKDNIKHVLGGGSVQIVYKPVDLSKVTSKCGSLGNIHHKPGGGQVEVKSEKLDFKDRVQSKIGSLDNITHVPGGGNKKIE
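Human tau K18 […] P301L fragment, 15 uM unlabeled plus 0.24 uM Alexa 594-labeled tau (final), with compound and 20 uM heparin in 100 mM sodium acetate pH 7; 6 hr at 37 C, then Alexa 594 FP read.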
Tau fluor counter – Counterscreen qHTS for Inhibitors of Tau Fibril Formation, Fluorescence Polarization; tau K18 P301L Alexa594 fluorescence, heparin fibrillization; Potency, µM (doses to about 57.7 µM), without a hit: at the top dose activity change, negative = decrease; 280,000 compounds, 0.93% hits; AID 1463, 2008; further: on the % scale 0 is the no-effect control and ±100 the full control effect; nearly all actives have a fitted effect of over 55% in size
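Human tau K18 P301L (15 uM unlabeled, 0.24 uM Alexa 594-labeled) in 100 mM sodium acetate pH 7 with 20 uM heparin, 6 hr at 37 C. ThT 30 uM added, 1 hr ambient; Alexa 594 FP and total fluorescence read at 555/632 nm.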
HTT ATP protect – qHTS Multiplex Assay to Identify Dual Action Probes in a Cell Model of Huntington: Cytoprotection (ATP) | PC12 HTT-Q103 induced, cytoprotection, ATP luminescence, 40 h | Potency, µM (doses to about 56.4 µM), inactives show cytoprotection (ATP increase), usual class: activators | 230,000 compounds, 0.14% hits; further: % of control where 0% means no effect; nearly all actives have a fitted effect of over 45% in size
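Readout: ATPlite luminescence (ATP level). Model: stable PC12, inducible Htt exon1 Q103-GFP. Inducer: tebufenozide, 100 nM final. Compounds: dose series. No G418 in medium.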
Tau fibril ThT – qHTS for Inhibitors of Tau Fibril Formation, Thioflavin T Binding. recombinant tau K18 P301L (four-repeat tau fragment), heparin-induced fibrillization, ThT fluorescence. Potency, µM (titrated, usually from 57.4 µM), without a hit: top-dose activity, negative = inhibition, actives largely listed as inhibitors. 270,000 compounds, 2.1% hits; further: on the % scale 0 is the no-effect control and ±100 the full control effect; nearly all actives have a fitted effect of over 55% in size
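Recombinant human tau K18 fragment […] carrying P301L, 15 uM unlabeled plus 0.24 uM Alexa 594-labeled, was fibrillized with 20 uM heparin in 100 mM sodium acetate pH 7 for 6 hr at 37 C; 30 uM ThT fluorescence read after 1 hr.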
An asterisk follows results filed as active; ? = inconclusive; / = not tested or not shown; [ ] = another dose, or the depositor's remark. This is a sample that favours compounds with a hit; in the whole collection about 3.7% have one here. The call rests on the fitted dose curve; in most records, active means well fitted curve in the direction sought with a large enough effect; inconclusive means small, poorly fitted or top-dose-only effect, or another doubt; inactive means no such curve, though single readings can be large; an effect the other way counts as inactive or inconclusive. Potency means the concentration at half of the fitted maximal effect.

SMILES	HttQ103 aggreg	Tau fibril FP	Tau fluor counter	HTT ATP protect	Tau fibril ThT
O=C1N=c2ccccc2=C1c1sc(=S)n(NC(=O)c2ccccc2)c1O	-24.4%[9.22 µM]	?	?	-12.9%[10 µM]	/
O=C(N=Nc1c(O)[nH]c2ccc([N+](=O)[O-])cc12)c1ccccc1[N+](=O)[O-]	20.1%[9.22 µM]	5.0%	?	13.2%[10 µM]	?
O=c1cc(C(F)(F)F)[nH]c2c(C(F)(F)F)cccc12	20µM*	8.0%	-7.0%	/	-4.4%
O=C(NCCCN1CCOCC1)c1sc2cc(Cl)ccc2c1Cl	-18.8%	-3.3%	-7.2%	-42.0%	-6.0%
CCC(C)Oc1ccc(/C=C/c2[nH]c(=O)[nH]c(=O)c2[N+](=O)[O-])cc1OC (stereo not given)	19.2%	-4.0%	-6.1%	-8.7%	-0.5%
CN1CCc2c(sc3nc(NN)n(Cc4ccccc4)c(=O)c23)C1	-17.0%[9.22 µM]	-13.2%	?	0.3%[10 µM]	15.8µM*
C/C(CC/C(C)=N/O)=N/O	/	/	/	-1.6%[10 µM]	/
CN1CCN(c2ncc3nc(-c4ccc(Cl)cc4)c(=O)n(CCC#N)c3n2)CC1	/	/	/	-5.3%	/
C[C@@H]1Cc2c(O)c(O)cc(O)c2C(=O)O1	-34.4%[9.22 µM]	25.1µM*	-20.8%	-34.5%[10 µM]	31.6µM*
CC(=O)c1ccc(N/N=C(/C(N)=O)C2=NC(C)(C)Cc3ccccc32)cc1	11.2µM*	4.6%	-25.7%	-20.8%[10 µM]	?
COC(=O)/C=C/c1ccc2c(c1)OCO2	4.5%	-1.9%	2.8%	-4.4%[10 µM]	-3.1%
CCOC(=O)c1c(NC(=O)c2cc(-c3cccc(OC)c3)on2)sc2c1CCCC2	/	-20.1%	-12.8%	/	?
COc1cc(S(=O)(=O)NCCc2c(C)[nH]c3ccc(C)cc23)ccc1Br	/	?	14.1µM*[quencher]	/	?
CCC(=O)NC1=C(NC(C)c2ccccc2)C(=O)c2ccccc2C1=O (stereo not given)	-1.0%[9.22 µM]	1.9%	-11.2%	0.8%	?
CC(/C=C1\SC(=S)N(c2ccc(C(=O)O)cc2)C1=O)=C\c1ccccc1	29.9%[9.22 µM]	-0.4%[0.0958 µM]	10.8%[0.0958 µM]	-0.8%[10 µM]	/
COc1ccc(C2=CSC3=C(C(=O)c4cccc(S(=O)(=O)N(C)C)c4)CCN23)cc1	-14.1%	?	?	-6.0%[10 µM]	25.1µM*
COc1ccc(C(=O)/C=C/c2ccccc2)c(OC)c1	9.2%[9.22 µM]	11.4%	-8.9%	3.3%[10 µM]	?
O=[N+]([O-])c1ccc(/C=N/Nc2ncc(-c3ccccc3)cn2)cc1	11.3%[9.22 µM]	1.2%	-8.5%	18.3%[10 µM]	?
Cc1ccc([C@H]2Nc3ccc(S(=O)(=O)Nc4cccc(Cl)c4C)cc3[C@H]3C=CC[C@H]32)cc1	/	-8.4%	?	/	12.6µM*
COc1ccc(N2CCN(CCNC(=O)Nc3ccc(Cl)cc3)CC2)cc1	12.2%	16.2%	-21.0%	25.2%[10 µM]	-14.9%
CC(C)(C)c1ccc(-c2csc(NNC3=NCCCCC3)n2)cc1	-18.8%	?	?	34.3%	15.8µM*
Cc1ccn2c(Nc3c(C)cccc3C)c(-c3ccc(Cl)s3)nc2c1	/	2.5%	?	/	?
CCN1CCc2c(sc(-n3cccc3)c2C(C)NC(=O)Nc2cc(Cl)c(OC)cc2OC)C1 (stereo not given)	/	11.8%	?	/	?
COc1cccc(/C=C/C(=O)Nc2ccc3nc(N4CCN(C)CC4)cc(C)c3c2)c1OC	/	8.1%	8.91µM*[quencher]	/	5.01µM*
C(=N\Nc1nc2ccccc2[nH]1)/c1cccs1	?	17.8µM*	?	-93.8%	5.01µM*
SMILES	HttQ103 aggreg	Tau fibril FP	Tau fluor counter	HTT ATP protect	Tau fibril ThT
O=C(COCc1cc(-c2cccs2)on1)NCc1cccc(Cl)c1	/	4.3%	-14.4%	/	-4.6%
CCNc1nc(NC(C)C)nc(N(C#N)CCOc2ccccc2)n1	22.4µM*	-3.2%	-15.4%	-8.1%	-6.7%
Cc1c(Cl)cccc1-n1ncc(C(=O)NC2CCCC2)c1C1CCN(C(=O)OC(C)(C)C)CC1	/	0.6%	-14.5%	/	-9.7%
Cc1sc2cc3c(c(C(=O)c4ccccc4)[n+]2c1C)-c1cccc2cccc-3c12	8.91µM*	1.5%	-9.6%	/	?
CC(C)(C)C(=O)Nc1cccc(C(=O)OCc2cc(=O)n3nc(C4CCCCC4)sc3n2)c1	/	4.5%	-7.8%	/	?
COc1ccc2nc(NC(=O)c3nc(S(=O)(=O)Cc4ccccc4F)ncc3Cl)sc2c1	/	2.4%	?	/	7.08µM*
COC(=O)C1=C(C)N(Cc2ccc(OC)cc2)C(=O)/C1=C\c1ccco1	16.1%[9.22 µM]	-5.6%	?	16.7%[10 µM]	25.1µM*
COC(=O)c1ccccc1NC(=O)CSc1nc2ccccc2nc1Cc1ccc(F)cc1	/	-1.6%	-2.6%	/	-0.6%
COc1ccccc1OCC(=O)Nc1oc(-c2ccccc2)c(-c2ccccc2)c1C#N	7.9%	3.4%	-29.4%	6.5%	-8.5%
O=C(CSc1nc2ccc(S(=O)(=O)N3CCOCC3)cc2[nH]1)N1CCOCC1	1.6%[9.22 µM]	?	-25.7%	-7.9%	28.2µM*
NS(=O)(=O)c1ccc(N/N=C/c2ccc(C(=O)O)cc2)c([N+](=O)[O-])c1	-7.0%[9.22 µM]	-4.1%	-20.2%	13.8%[10 µM]	11.2µM*
CC1=CC2(O)OCCN(CCO)C2=CC1=O (stereo not given)	-6.9%	?	?	-4.2%[10 µM]	28.2µM*
COC(=O)c1cc(-c2ccccc2)sc1N	-4.6%	15.6%	?	-2.6%	?
CC1=CN2C(=N)/C(=C/c3ccc(Sc4ccc(C)cc4)o3)C(=O)N=C2S1	0.5%	-4.8%	?	-14.4%[10 µM]	7.94µM*
Cc1ccc(NC2=C/C(=N/S(=O)(=O)c3cccs3)c3ccccc3C2=O)cc1C	?	5.1%	-16.5%	/	-6.1%
CCCC(=O)Nc1nc(C)c(-c2csc(Nc3ccccc3OC)n2)s1	-30.1%	19.7%	15.8µM*[quencher]	-34.4%	12.6µM*
Cc1ccc(OC2C(O)COC2/C=C/C#Cc2ccc(C(C)(C)C)cc2)cc1 (stereo not given)	/	0.0%[11.6 µM]	-14.9%[11.6 µM]	-2.0%[10 µM]	-8.4%[11.5 µM]
NNc1nc2ccc(Cl)cc2s1	?	?	14.1µM*[quencher]	-3.6%[10 µM]	22.4µM*
NS(=O)(=O)c1ccc2c(c1)C1C=CCC1C(C1CC=CCC1)N2 (stereo not given)	4.1%	?	28.2µM*[quencher]	-17.4%	35.5µM*
COc1ccc(OC)c2c1C(=O)C(Cl)=C(Cl)C2=O	?	17.8µM*	?	-92.5%[10 µM]	4.47µM*
CCCC(=O)Nc1nc(C)c(-c2csc(Nc3cc(OC)ccc3OC)n2)s1	?	?	14.1µM*[quencher]	-59.0%	?
COCC(=O)N1CCc2nc(-c3ccc(OC)cc3C)c3c(c2C1)CO[C@@H](c1ccccc1)C3	/	-2.8%[11.6 µM]	1.9%[11.6 µM]	-42.1%[10 µM]	7.4%[11.5 µM]
C/C(=N/O)[C@@H]1C[C@H](CC(=O)O)C1(C)C	/	/	/	9.7%[10 µM]	/
